± gives the standard deviation.
What follows are sequences tested on MILI (PIWIL2) piRISC loaded with L1MC piRNA (26 nt) (assay: pre-steady-state target cleavage rate (min^-1); guide: L1MC piRNA 5'p-UAACUAAAUACUAUGCAAGCUGUAGG; MIWI and MILI are mouse PIWI proteins and EfPiwi is from a freshwater sponge; tags in brackets are library labels; higher = faster piRNA-guided slicing of the target). Details: auxiliary factor: 500 nM mouse GTSF1.
In short: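 A transcribed, DNA-blocked target RNA library (0.1 nM) and 1 nM active affinity-purified piRISC bearing one synthetic guide were incubated in HEPES–potassium acetate buffer at 33 °C for 0–8 or 0–960 min, either with or without 500 nM GTSF1 partner protein. Uncleaved targets were sequenced, normalised to depth and to weakly complementary targets, and pooled over three trials, with k3 capped at 0.0001 min^-1. The pre-steady-state cleavage rate was derived with a burst-and-steady-state fit.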

Sequence	pre-steady-state target cleavage rate
UCCUGCUACACCUUGCAUAGUAUUUAGAAA	0.169 ± 0.036
UCCUGGAUCAGCUUGCUAAGUAUUUUCAAA	0.00483 ± 0.0036
UCCUGGAUGAGCUUGCAUUGUAUUUUGUUA	0.0997 ± 0.015
UCCUGGAACAGCUUGCAUAGUAUAUACAAA	0.0873 ± 0.03
UCCUGGUAGUCCUUGCAUAGUAUUUACAAA	0.00835 ± 0.0045
UCCUGGAACAGCUUGCAUAGUAUUUACUAA	0.0459 ± 0.013
UCCUGGUACAGCUUGCUUAGUAUUUACUUA	0.191 ± 0.038
UCCUGGAUGAGCUUGCUUAGUAUUUACAAA	0.0262 ± 0.011
UCCUGGAUCAGCUUGCAUAGUUUUAGUUA	0.00374 ± 0.0036
UCCUGGAUCACCUUCCAUAGUAUUUAGUUA	0.0405 ± 0.012
UCCUCCUACAGCUUGCAUACUAUUUUCAAA	0.0677 ± 0.018
UCCUGGAUGUCCUUGCUAUGUAUUUAGUUA	0.00552 ± 0.0044
UCCUGGAUGUCGUUGCAUAGUAUUUAGAUA	0.0436 ± 0.017
UCCUGGUACAGCUUGCAUAGUAUUUACUUA	0.103 ± 0.025
UCCUGGAUCAGCUUGCAAAGAAUUUAGUUA	0.0118 ± 0.0054
UCCUGCUACUGCUUGCAUAGUAUUUACUUA	0.082 ± 0.014
UCCUGCUACAGCUUGGAUAGUAUUUACUUA	0.00864 ± 0.0043
UCCUGGUAGAGCUUGCAUAGUAUUUUCAAA	0.00621 ± 0.0031
UCCUCCUACACCUUGCAUAGUUUUUAGUUA	0.0414 ± 0.012

Sequence	pre-steady-state target cleavage rate
UCCUCCUACAGCUUGCAAUCUAUUUAGAAA	0.0218 ± 0.007
UCCUGCUACAGCUUGGUAAGUAUUUAGUAA	0.207 ± 0.039
UCCUGGAUCAGCUUGCAUAGUAUAAACAAA	0.0772 ± 0.019
UCCUGGAUCAGGAUGCAUAGUAUUUACAAA	0.0127 ± 0.0048
UCCUGGAUGUCGUUGCAUAGUAUUAAGUUA	0.142 ± 0.028
UCCUGCUACAGCUUGCAUAGUUUUUACUUA	0.0291 ± 0.0063
UCCUGGAUGUCGAUGCAUAGUAUUUAGAUA	0.0384 ± 0.011
UCCUGCUACACCUUGCAUAGAAUUUAGUUA	0.0952 ± 0.037
UCCUGCUACAGCUUGCAUAGUUAUUUCAAA	0.0109 ± 0.0051
UCCUCCUACAGCUUGCUAAGUAUUUAGAAA	0.0796 ± 0.016
UCCUCCUACAGCUUGCAAUGUAUUUAGUAA	0.0921 ± 0.012
UCCUGGAACAGCUUGCAUAGUAAUUACUUA	0.023 ± 0.0082
UCCUGGAUGUCGAUGCCAUAGUAUUUAGUUA	0.00491 ± 0.0034
UCCUGGAUGUCGAUGGAUAGUAUUUAGUAA	0.00684 ± 0.0036
UCCUGGAACAGCUUGCAUAGAAUUUACAAA	0.0177 ± 0.0082
UCCUGGAUGUCCUUGCAUAGAAUAUAGUUA	0.00487 ± 0.0038
UCCUGGUACAGCUUGCAUAGUUUUUUCAAA	0.0153 ± 0.0075
UCCUGGAUGUCCUUGCAUAGUAUUUACAUA	0.039 ± 0.013
UCCUGCUACAGCUUGCAUAGUAUAAACAAA	0.0722 ± 0.022
